Consider 25 molecules from PubChem BioAssay AID651710 (Broad Institute, 2012).

About 1,600 (0.44%) of roughly 360,000 compounds were called active. This is one part of a sample in which actives are shown more often than they occur. A number with no mark means an inactive call.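 The calls were made as follows: active = every replicate showing at least 50% inhibition; inconclusive = mean inhibition at least 50% but not in every replicate; inactive = the rest.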

The target in the experiment is DNA repair protein RAD52 homolog (Homo sapiens) (UniProt P43351). The experiment in a line: RAD52 DNA annealing inhibitors, primary screen, biochemical, FRET, single point, set 2 (AID 651710). Conditions: recombinant RAD52 DNA annealing, FRET fluorescence; at 18.7 µM; hits give high values.
Sequence of DNA repair protein RAD52 homolog (Homo sapiens) (P43351 whole entry, looked up): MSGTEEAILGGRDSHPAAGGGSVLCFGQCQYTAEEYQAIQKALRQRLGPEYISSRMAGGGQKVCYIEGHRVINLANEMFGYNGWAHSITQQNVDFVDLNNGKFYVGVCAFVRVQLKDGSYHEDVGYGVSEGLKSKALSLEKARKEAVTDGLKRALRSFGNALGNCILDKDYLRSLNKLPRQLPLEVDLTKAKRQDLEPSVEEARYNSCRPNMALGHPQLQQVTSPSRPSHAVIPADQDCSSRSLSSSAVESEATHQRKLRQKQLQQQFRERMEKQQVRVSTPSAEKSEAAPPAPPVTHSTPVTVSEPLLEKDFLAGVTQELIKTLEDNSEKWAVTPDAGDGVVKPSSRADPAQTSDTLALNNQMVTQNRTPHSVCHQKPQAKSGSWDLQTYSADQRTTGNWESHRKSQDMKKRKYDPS
Consider `CCCCCCCCCCCCn1ccc(=N)cc1`, for which the inhibition was 50% (active).

Take `O=C(O)[C@H]1[C@H](CO)[C@H]2Cn3c(cccc3=O)[C@@H]1N2C(=O)c1ccccc1`: the inhibition is 2.96%.

`O=C(Cc1cccnc1)N1CCCCN2[C@@H](CO)[C@H](c3ccc(C#CC4CCCC4)cc3)[C@@H]2C1`: the inhibition is 11.6%.

Consider `C[C@@H]1CN([C@H](C)CO)C(=O)CCCn2cc(nn2)CO[C@@H]1CN(C)C(=O)Oc1cccc2ccccc12`, for which the inhibition is -6.69%.

For the molecule `CCOc1cccc(=NC2CCCCC2)c2c(C)[nH]c(C)c12`, the inhibition is 79.1% (active).

For `Clc1ccc([C@@H]2CC3CCC2N3)cn1` (stereo not given in full), the inhibition was -8.46%.

As to `CCC(C)NC1(c2ccccc2)CCCCC1` (stereo not given), the inhibition was -8.77%.

In the case of `COc1ccc2c(c1O)-c1cccc3c1[C@@H](C2)N(C)CC3`, the inhibition was 60.5% (active).

For the molecule `O=C(Cc1ccncc1)N1CCCCN2[C@H](CO)[C@@H](c3ccc(C#CC4(O)CCCC4)cc3)[C@H]2C1`, the inhibition is 1.26%.

For the molecule `O=C(Cc1ccncc1)N1CCCCN2[C@@H](CO)[C@H](c3ccc(-c4ccncc4)cc3)[C@@H]2C1`, the inhibition was -1.75%.

With `COc1c(O)ccc2c1-c1c3c(cc4c1C(C2)N(C)CC4)OCO3` (stereo not given), the inhibition was 6.1%.

For `OC[C@@H]1[C@H]2c3ccccc3NC[C@H]2N1Cc1cccnc1`, the inhibition was 0.281%.

As to `O=C(NC[C@@H]1CC[C@H]2NC[C@H]2O1)C1CCCC1`, the inhibition was -11.1%.

`O=C(Cc1ccccc1)N1CCCCN2[C@H](C1)[C@H](c1ccc(C#CC3(O)CCCC3)cc1)[C@@H]2CO`: the inhibition is -14.9%.

Turning to `N#Cc1cccc(-c2ccc([C@H]3[C@@H](CO)N4CCCCN(C(=O)Cc5cccnc5)C[C@@H]34)cc2)c1`, the inhibition is -17%.

As for `O=c1[nH]c2ccccc2n1C1CCN(C(c2ccccc2)c2nnnn2Cc2ccccc2)CC1` (stereo not given), the inhibition was -11.7%.

`C[N+]1(C)CCOC(O)(c2ccc(-c3ccc(C4(O)C[N+](C)(C)CCO4)cc3)cc2)C1` (stereo not given): the inhibition is 70.8% (active).

Consider `COc1ccc2c(c1)[C@@]13CCCCC1[C@@H](C2)NCC3` (stereo not given in full), for which the inhibition is -7.04%.

For the molecule `O=C(Cc1ccncc1)N1CCCCN2[C@@H](CO)[C@H](c3ccc(C#CC4(O)CCCC4)cc3)[C@@H]2C1`, the inhibition is -1.57%.

For `COc1ccc(C#Cc2ccc([C@H]3[C@H](CO)N4CCCCN(C(=O)Cc5ccccc5)C[C@@H]34)cc2)cc1`, the inhibition was -26.3%.

Consider `O=C(O)[C@H]1[C@H](CO)[C@H]2Cn3c(ccc(-c4ccccc4F)c3=O)[C@@H]1N2C(=O)c1cccnc1`, for which the inhibition is 6.1%.

In the case of `COc1cccc(-c2ccc([C@H]3[C@H]4CN(C(=O)Cc5ccncc5)CCCCN4[C@H]3CO)cc2)c1`, the inhibition is -63.8%.

Take `COC(=O)[C@H]1[C@H](CO)[C@H]2Cn3c(ccc(C4=CCCC4)c3=O)[C@@H]1N2C(=O)CC1CC1`: the inhibition is -4.86%.

As to `CC1=CC(=Cc2sc3ccccc3[n+]2C)C=C(C)O1`, the inhibition was 60.3% (active).

Take `COC1=C[C@@H]2[C@@H]3Cc4ccc(OC)c(O)c4[C@]2(CCN3C)CC1=O`: the inhibition was -9.71%.

One may read the inhibition as the relative decrease from the control value, in per cent.
